VDR inhibitor = vitamin D3 receptor (human) inhibition. AID 504847. VDR-SRC2-3 peptide fluorescence polarization, 2 h. P11473. 400,000 tested, 0.93% active. Potency, µM, for the others: max response, negative = inhibition, hits mostly inhibitors; note: potency is the fitted concentration of half-maximal effect; % is set by controls: 0 for no effect and ±100 for the full control effect
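Two reagent solutions held at 4 deg C in the dark were dispensed, compounds pinned at 23 nl, and the mixture incubated 2 h at room temperature. Read-out: fluorescence polarization of VDR–SRC2-3 peptide binding.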
PLK1 PBD inh = PLK1 (human) polo-box domain binding inhibition. Plk1 PBD binding of FITC phosphopeptide, fluorescence polarization. Potency, µM, for the others: max response, negative = inhibition, hits mostly inhibitors. 360,000 tested, 2.8% active. P53350; note: potency is the fitted concentration of half-maximal effect; series mostly up to about 57 µM; % is set by controls: 0 for no effect and ±100 for the full control effect; nearly all actives have a fitted effect of over 65% in size
Target sequence (P53350 whole entry, looked up, the tested form may be a part): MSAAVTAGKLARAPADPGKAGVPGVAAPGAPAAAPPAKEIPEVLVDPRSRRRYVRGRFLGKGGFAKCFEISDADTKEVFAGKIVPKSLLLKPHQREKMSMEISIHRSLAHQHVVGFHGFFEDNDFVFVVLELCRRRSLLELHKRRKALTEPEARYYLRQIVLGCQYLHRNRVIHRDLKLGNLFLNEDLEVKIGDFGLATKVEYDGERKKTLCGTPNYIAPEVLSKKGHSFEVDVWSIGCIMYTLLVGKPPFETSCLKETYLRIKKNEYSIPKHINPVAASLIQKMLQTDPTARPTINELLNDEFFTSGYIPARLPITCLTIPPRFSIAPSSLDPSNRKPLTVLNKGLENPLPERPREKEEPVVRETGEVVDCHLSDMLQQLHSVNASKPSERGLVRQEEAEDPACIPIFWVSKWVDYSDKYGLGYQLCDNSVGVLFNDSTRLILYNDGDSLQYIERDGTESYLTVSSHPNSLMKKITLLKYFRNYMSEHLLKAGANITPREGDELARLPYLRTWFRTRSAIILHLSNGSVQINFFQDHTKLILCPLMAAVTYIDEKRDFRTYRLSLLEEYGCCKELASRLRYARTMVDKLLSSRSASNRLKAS
MBNL1-CUG inh = inhibitors of human MBNL1 binding to CUG repeat RNA; Q9NR56; TR-FRET MBNL1-His/biotin-(CUG)12 binding, 665/545 ratio; Potency, µM (series often up to 57.5 µM), without a hit: at the top dose activity change, negative = inhibition, actives largely listed as inhibitors; 280,000 tested, 0.036% active; AID 2675; active = well fitted inhibition curve with a large enough effect in the signal ratio, with a control signal flat, not every such curve was filed as active; inconclusive = small, poorly fitted or top-dose-only effect, or effect the other way, or a change in a side signal; inactive = no such curve, though single readings can be large or run the other way; the % refers to the signal ratio; note: potency is the fitted concentration of half-maximal effect; % is set by controls: 0 for no effect and ±100 for the full control effect
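Ratiometric TR-FRET (665 over 545 nm, excitation 340 nm) tracks disruption of MBNL1-His/biotin-(CUG)12 complex after 60 min at room temperature, with compounds at 92 nM to 58 uM final.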
CBFb RUNX1 block = CBF-beta/RUNX1 interaction disruption | AlphaScreen CBFb-His/RUNX1-biotin binding, biochemical | Potency, µM (doses to about 59.8 µM), for inactives: at the highest dose activity, negative = inhibition, most hits filed as inhibitors | 230,000 tested, under 10 active | AID 1477; note: % of control where 0% means no effect
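CBFb-His/RUNX1-biotin, 30 nM each, preincubated 20 min RT; compound 15 min RT; Ni + streptavidin beads 50 ng each, 90 min RT; AlphaScreen read.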
KCNH2 3.1 block = inhibitors of human KCNH2 3.1 potassium channel isoform; 340,000 tested, 0.95% active; AID 720553; U2OS KCNH2 3.1, thallium flux FluxOr; stronger effect = lower value; activity change, % (tested at about 1.8 µM);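 active = maximum activity change below -70%; inconclusive = maximum activity change from -70% to -50%; inactive = maximum activity change above -50%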;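 note: thallium influx rate constant from kinetic fluorescence after stimulation buffer; % is set by controls: 0 for no effect and ±100 for the full control effect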
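Normalized rate constant (relative to positive and negative DMSO controls) derived from a 2 min kinetic fluorescence read after stimulation; U2OS cells expressing the 3.1 isoform via virus at 1.77 x 10^8 /mL.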
hERG WT inh = inhibitors of human wildtype KCNH2 potassium channel; U2OS, BacMam KCNH2, thallium flux FluxOr; stronger effect = lower value; activity change, % at 1.84 µM; 340,000 tested, 0.37% active;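 active = maximum activity change below -70%; inconclusive = maximum activity change between -70% and -50%; inactive = maximum activity change above -50%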; note: % is set by controls: 0 for no effect and ±100 for the full control effect
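U2OS cells transduced with wild-type KCNH2 virus are loaded with FluxOr dye for 45 min, and thallium flux is measured in kinetic reads before and after stimulation buffer. Rate constants are normalized to DMSO controls.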
* marks the source's active call; other numbers are inactive results; ? = inconclusive; . = not tested or not shown. A selection: hits, their analogues and other compounds. The true share with any hit is near 3.8%. Unless noted, calls come from the whole dose curve; as a rule, active = well fitted curve in the direction sought with a large enough effect; inconclusive = small, poorly fitted or top-dose-only effect, or another doubt; inactive = no such curve, though single readings can be large; an effect the other way counts as inactive or inconclusive.

SMILES	VDR inhibitor	PLK1 PBD inh	MBNL1-CUG inh	CBFb RUNX1 block	KCNH2 3.1 block	hERG WT inh
CCOc1cc(C(=S)N2CCOCC2)ccc1OS(=O)(=O)c1ccccc1	-5.1%	-5.2%	1.4%	-11.3%	-2.1	3.9
O=[N+]([O-])c1cccc(NN=Nc2ccccc2)c1	29.4%	-1.8%	?	.	-26.2	-0.5
Cc1ccc(C)c(N(C(=O)c2snc(C(N)=O)c2N)C(C(=O)NCC2CCCO2)c2cccs2)c1 (stereo unspecified)	79.4µM*	29.9µM*	14.9%	4.1%	-12.1	-4.1
O=c1c(O)c(-c2ccccc2)oc2cccc(O)c12	14.6%	.	.	.	.	.
CCc1ccc(Nc2sc(C(=O)c3ccccc3)c(N)c2S(C)(=O)=O)cc1	-0.3%	.	.	.	.	.
CC(=O)c1cnc2c(-c3ccc(Cl)cc3)cnn2c1C	-7.3%	29.9µM*	9.9%	8.2%	3.5	5.1
CC(C)OCCCn1c(=O)c2ccccc2n2c(-c3cc(Cl)ccc3O)nnc12	13.1%	.	.	.	.	.
O=C(CCl)Nc1ccccc1C(=O)NCc1ccccc1	-8.7%	-17.8%	-4.9%	0.5%	-108.6*	-6.5
COc1cc(OC)c(-n2cc(-c3ccc(OC)c(OC)c3)[nH]c2=S)cc1Cl	-6.6%	29.9µM*	3.2%	.	5.9	20.9
COc1ccc(-c2nc3sc(CCNC(=O)C(=O)Nc4cc(C)cc(C)c4)c(C)n3n2)cc1	15.6%	.	.	.	.	.
CCN1C(c2ccccc2)=C(c2ccccc2)S/C1=C\C=C1/SC(=S)N(C)C1=O	-24.4%	-20.0%	.	.	9.4	6.8
CSc1nnc(CSCc2ccc(Cl)cc2Cl)n1-c1ccccc1	-8.0%	-5.4%	12.9%	1.1%	-83.6*	-4.9
CCc1ccccc1Nc1cc(C(=O)NC(C)c2ccccc2)c2ccccc2n1 (stereo unspecified)	-17.9%	.	.	.	.	.
CCOc1ccccc1NC(=O)CN1C(=O)COc2ccc(S(=O)(=O)N3CCCCCC3)cc21	-5.6%	.	.	.	.	.
Nc1ccn([C@@H]2O[C@H](CO)[C@H](O)C2(F)F)c(=O)n1	-10.3%	.	.	.	.	.
c1cncc(CNc2ncncc2-c2ccoc2)c1	50.1µM*	.	.	.	.	.
CC1=C(C)CC(C(=O)Nc2ccc(C(=O)N3CCOCC3)cc2)C(C(=O)O)C1 (stereo unspecified)	-22.3%	21.2µM*	-9.6%	2.0%	2.8	3.1
COCCN(Cc1cc2ccc(C)cc2[nH]c1=O)S(=O)(=O)c1ccccc1	-5.2%	-12.5%	4.2%	.	7.3	-217.6*
CCCCC(=O)NNC(=S)NC(=O)c1ccc([N+](=O)[O-])cc1	?	23.8µM*	.	2.7%	6.2	7.1
CS/C(=N\S(=O)(=O)c1ccc(F)cc1)c1ccccc1	10.7%	.	.	.	.	.
COc1cc2c(cc1NS(=O)(=O)c1cccc(C#N)c1)n(C)c(=O)n2C	6.0%	.	.	.	.	.
COc1ccc(CN2CCC(CO)(CCOc3ccccc3)CC2)cc1C	-2.0%	-2.6%	-5.4%	7.5%	-124.8*	-13.4
CN(CC(=O)Nc1cccc(F)c1)S(=O)(=O)c1ccc2c(c1)n(C)c(=O)c(=O)n2C	-0.3%	.	.	.	.	.
Cc1cccc(N2CCN(C(=O)Cn3nc(Cc4cccnc4)c4ccccc4c3=O)CC2)c1C	2.7%	.	.	.	.	.
Nc1ccc(-n2nc3ccccc3n2)cc1	-13.4%	2.4%	.	.	-5.7	-10.8
SMILES	VDR inhibitor	PLK1 PBD inh	MBNL1-CUG inh	CBFb RUNX1 block	KCNH2 3.1 block	hERG WT inh
O=C(O)c1ccc(N/N=C/C2=Cc3ccccc3OC2)cc1	-18.4%	23.8µM*	?	-9.1%	-7.4	-1.8
COc1ccccc1N1CCN(CC(=O)Nc2ccc(-n3cnnn3)cc2)CC1	-4.0%	-10.9%	-17.3%	2.8%	1.5	-9.2
CC(NCc1cccc(OCc2ccccc2)c1)C(O)c1ccccc1 (stereo unspecified)	16.5%	0.6%	-0.1%	4.8%	-148.4*	21.6
O=c1c2ccccc2sn1-c1ccc(Cl)cc1Cl	.	2.67µM*	.	.	10.2	-2.7
C=CC[C@@H]1/C=C(\C)C[C@H](C)C[C@H](OC)[C@H]2O[C@@](O)(C(=O)C(=O)N3CCCC[C@H]3C(=O)O[C@H](/C(C)=C/[C@@H]3CC[C@@H](O)[C@H](OC)C3)[C@H](C)[C@@H](O)CC1=O)[C@H](C)C[C@@H]2OC	-17.5%	.	.	22.9%	.	.
CCCc1c2c(cc3c(=O)cc(C(=O)OCC)oc13)CCCC2	?	21.2µM*	63.2%	.	-7.3	-15.4
CS(=O)(=O)c1ccc2nc(NC(=O)c3ccc(Cn4cc(Br)cn4)o3)sc2c1	10.1%	-19.7%	1.2%	.	-94.8*	-5.7
CC1CN(c2ccc(Oc3ccccc3)cc2)c2nc3c(c(=O)[nH]c(=O)n3C)n2C1 (stereo unspecified)	-27.4%	26.7µM*	0.0%	-2.5%	4.9	3.3
Cc1cc(C)c2c(N=NN3CCCCC3)[nH]nc2n1	11.3%	-6.9%	-3.5%	-2.1%	-22.8	4.4
CC[C@H](C)[C@H](NC(=O)[C@H](C)NC(=O)CNC(=O)[C@H](CCCCN)NC(=O)[C@H](CC(N)=O)NC(=O)[C@H](CO)NC(=O)CN)C(=O)N[C@H](C(=O)NCC(=O)N[C@@H](CC(C)C)C(=O)N[C@@H](CCSC)C(=O)O)[C@@H](C)CC	-1.2%	.	.	27.2%	.	.
CCN(CC)CCSc1c(C(C)C)cnc2c1c(=O)n(C)c(=O)n2C	18.4%	.	.	.	.	.
O=[N+]([O-])c1ccc(NNC(=S)Nc2ccccc2)cc1	44.7µM*	?	?	-16.6%	-10.4	-2.9
COCCn1c(-c2ccc(F)cc2)nc2oc3cc(OC)ccc3c(=O)c2c1=O	5.2%	-6.0%	4.1%	-1.6%	-90.8*	-1.9
CC(=O)NS(=O)(=O)c1cccnc1Nc1ccc(Cl)c(Cl)c1	-16.8%	9.47µM*	-6.4%	-6.7%	-0.4	-5.5
O=C1NN(c2ccc(F)cc2)C(=O)/C1=C\c1cnn(-c2ccccc2)c1	.	.	-2.8%	-2.6%	.	.
CCCCCCSc1cc(-c2nc3cc(C)ccn3c2NCCCC)ccc1OC	-11.0%	-3.4%	.	.	-110.6*	-80.3*
O=C(c1ccc([N+](=O)[O-])cc1)N1CCN(C(=O)C2CCCCC2)CC1	12.3%	-9.9%	?	.	-71.1*	0.3
COc1ccc(NC(=O)C(=O)NCC2(c3ccccc3)CCCC2)c(OC)c1	-1.5%	.	.	.	.	.
COc1ccc(N(C(=O)C(C)C)S(=O)(=O)c2cccs2)cc1	-6.5%	0.1%	-3.6%	-4.2%	4.8	-3.3
O=C(Nc1ccccc1Oc1cccnc1)C1CCCN(Cc2ccccc2O)C1 (stereo unspecified)	-3.4%	-3.0%	5.4%	.	-6.3	50.3
